Drawing on PubChem BioAssay (NCI), this text covers growth for 40 molecules.

SMILES strings stand for the structures. Compounds without any hit were thinned out: in the full panel of roughly 83,000, 20% have a hit.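 Assay: single dose, 48 h. Readout: percent growth (0 = no net growth; negative = cell death). Active: <10.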 The source made the active and inactive calls.

In the first assay the test system is OVCAR-8 ovarian. Briefly: NCI-60 one-dose screen, 48 h (100 = growth as untreated, 0 = no growth, -100 = all killed). Conditions: 10 µM unless noted.
On to `O=c1oc2ccccc2cc1-c1csc(N=Nc2c(O)[nH]c3ccc(Cl)cc23)n1`, for which the growth is 96.3% (inactive).

On to `COc1cc2nc(SCc3cc(OC)c(OC)c(OC)c3)n(-c3ccccc3OC)c(=O)c2cc1OC`, for which the growth was 84.6% (inactive).

Take `COc1ccc(-c2nc3sccn3c2/C=C/C(=O)c2cc(OC)c(OC)c(OC)c2)cc1OC`: the growth is 25.6% (inactive).

On to `COC(=O)c1c2c(c(C)[n+]([O-])c1C)C(=O)C=C(NCc1ccc(F)c(Cl)c1)C2=O`, for which the growth was -21.2% (active).

On to `O=C(N/N=C/c1ccc(F)cc1)c1[nH]c2ccc(I)cc2c1-c1ccccc1`, for which the growth is 45.5% (inactive).

Consider `Cc1nc2cc(Nc3nc(Nc4ccc(F)cc4)nc(N4CCCC4)n3)ccc2n1Cc1ccccc1`, for which the growth was -35.2% (active).

For `COc1cc2oc(-c3ccc(O)cc3)cc(=O)c2c(O)c1I`, the growth is 96.3% (inactive).

On to `COC(=O)c1c2c(c(C)[n+]([O-])c1C)C(=O)C=C(NCc1ccc(Cl)cc1)C2=O`, for which the growth was 2.34% (active).

Consider `Cc1nc2cc(Nc3nc(Nc4ccc(F)cc4)nc(N4CCN(C)CC4)n3)ccc2n1Cc1ccccc1`, for which the growth was 11.6% (inactive).

On to `COc1ccc(OC)c2ncccc12`, for which the growth is 103% (inactive).

In the case of `COc1ccc(S(=O)(=O)ON=C2C=C(C)C(=O)C(C)=C2)cc1`, the growth was 93.1% (inactive).

Turning to `O=C(COc1cccc(/C=C2\COc3ccccc3C2=O)c1)c1ccccc1`, the growth was 19.1% (inactive).

`Oc1cccc(Nc2nc(-c3ccccn3)cs2)c1`: the growth is 106% (inactive).

As for `O=C1c2c(c3c4cc(Br)ccc4[nH]c3c3ccc4ccccc4c23)C(=O)N1O`, the growth is 84.1% (inactive).

Take `C=CC[P+](c1ccccc1)(c1ccccc1)c1ccccc1`: the growth is 45.8% (inactive).

Take `COC(=O)c1c2c(c(C)[n+]([O-])c1C)C(=O)C=C(NCc1cccc(Cl)c1)C2=O`: the growth was -14.4% (active).

As to `COc1ccc(-c2[nH]ncc2Nc2cc(OC)c(OC)c(OC)c2)cc1`, the growth is 58.1% (inactive).

With `COc1ccc(-c2nc(Nc3ccc(F)cc3)nc(Nc3ccc4c(c3)nc(C)n4Cc3ccccc3)n2)cc1`, the growth was 17.9% (inactive).

For `O=C(N/N=C(\CS(=O)(=O)c1ccccc1)c1cc2ccccc2oc1=O)c1ccccc1`, the growth was 100% (inactive).

For `COc1ccc(C(=O)C2=CC(=O)C(=O)C2)cc1OC`, the growth is 113% (inactive).

`COc1ccc(C(=O)COc2cccc(/C=C3\CSc4ccc(C)cc4C3=O)c2)cc1`: the growth was 66.4% (inactive).

With `Cc1ccc(S(=O)(=O)N2C/C(=C\c3cc(F)cc(F)c3)C(=O)/C(=C/c3cc(F)cc(F)c3)C2)cc1`, the growth was -29% (active).

Take `Nc1nc(N)c(N=Nc2c(Br)cc(S(N)(=O)=O)cc2Br)c(N)n1`: the growth is 98.4% (inactive).

With `Cc1ccc(-c2c3c(N)c4c(nc3nc3c2c(C)nn3-c2ccccc2)CCCC4)cc1`, the growth is 98.1% (inactive).

Regarding `COc1cc(-c2nc3ccccc3o2)cc(CN2CCN(c3ccccc3)CC2)c1O`, the growth is 78.3% (inactive).

Turning to `Cc1cccc2c(=O)c3c(sc12)c(NCCNCCO)nc1ccccc13`, the growth is 34% (inactive).

Turning to `Nc1nc2c(s1)CCc1c-2c(Br)n(Cc2ccccc2)c1Br`, the growth was 74.3% (inactive).

In the case of `COC(=O)c1c2c(c(C)[n+]([O-])c1C)C(=O)C=C(NCc1cccc(OC)c1)C2=O`, the growth was -23.7% (active).

As for `COc1ccc(-c2csc3c2-n2cccc2C3=O)cc1O`, the growth is 5.09% (active).

`COc1ccc(-c2c(-c3cc4c(c(OC)c3OC)OCO4)noc2N)cc1`: the growth was 32.1% (inactive).

Turning to `O=C(N/N=C(\CS(=O)(=O)c1ccccc1)c1cc2cc(Br)ccc2oc1=O)c1ccccc1`, the growth is 101% (inactive).

`Cn1c(=O)c2c(-c3ccccc3F)n(-c3ccc4c(c3)OCO4)cc2n(C)c1=O`: the growth is 99.1% (inactive).

Consider `CN(C)C(=S)SCN1C(=O)c2ccc([N+](=O)[O-])cc2S1(=O)=O`, for which the growth was 98.5% (inactive).

Consider `Cc1nn(-c2ccccc2)c2nc3nc4c(c(N)c3c(-c3ccc(Cl)cc3)c12)CCCC4`, for which the growth is 92.6% (inactive).

As for `COc1cc(CNCCN2C(=O)c3ccc4c5c(ccc(c35)C2=O)C(=O)N(CCNCc2cc(OC)c(OC)c(OC)c2)C4=O)cc(OC)c1OC`, the growth is -47.3% (active).

Consider `O=C(O)c1ccccc1Oc1cc(-c2ccco2)nc(OCCBr)n1`, for which the growth is 103% (inactive).

Take `COc1cc(-c2ccc3cc(OC)c(OC)c(OC)c3c2)cc(OC)c1OC`: the growth was 78.4% (inactive).

`COc1cccc(-c2ccc3c(c2)C2CCN(Cc4ccccc4)C3C2)c1` (configuration not stated): the growth was 85% (inactive).

`COc1ccc(OC2=CC(=O)c3ccc(C)nc3C2=O)cc1`: the growth was 80.7% (inactive).

In the case of `CC(=O)OC[C@]1(C)C=C2C(=O)[C@](C)(O)C3(CC3)C(C)=C2[C@H]1OC(C)=O`, the growth is 75.9% (inactive).

The next assay has as its system OVCAR-5 ovarian. The description is as above. As to conditions: 10 µM unless noted.
In the case of `O=c1oc2ccccc2cc1-c1csc(N=Nc2c(O)[nH]c3ccc(Cl)cc23)n1`, the growth is 96.2% (inactive).

For the molecule `COC(=O)c1c2c(c(C)[n+]([O-])c1C)C(=O)C=C(NCc1ccc(F)c(Cl)c1)C2=O`, the growth is -91.8% (active).

Take `COc1cc2oc(-c3ccc(O)cc3)cc(=O)c2c(O)c1I`: the growth was 104% (inactive).

For `COC(=O)c1c2c(c(C)[n+]([O-])c1C)C(=O)C=C(NCc1ccc(Cl)cc1)C2=O`, the growth is -69% (active).

In the case of `O=C1c2c(c3c4cc(Br)ccc4[nH]c3c3ccc4ccccc4c23)C(=O)N1O`, the growth was 111% (inactive).

Consider `COC(=O)c1c2c(c(C)[n+]([O-])c1C)C(=O)C=C(NCc1cccc(Cl)c1)C2=O`, for which the growth is -87.2% (active).

Regarding `O=C(N/N=C(\CS(=O)(=O)c1ccccc1)c1cc2ccccc2oc1=O)c1ccccc1`, the growth was 101% (inactive).

`Cc1cccc2c(=O)c3c(sc12)c(NCCNCCO)nc1ccccc13`: the growth was 64.9% (inactive).

As to `COC(=O)c1c2c(c(C)[n+]([O-])c1C)C(=O)C=C(NCc1cccc(OC)c1)C2=O`, the growth was -90.3% (active).

Consider `O=C(N/N=C(\CS(=O)(=O)c1ccccc1)c1cc2cc(Br)ccc2oc1=O)c1ccccc1`, for which the growth was 94.1% (inactive).

Take `COc1ccc(OC2=CC(=O)c3ccc(C)nc3C2=O)cc1`: the growth is 114% (inactive).

Regarding `CC(=O)OC[C@]1(C)C=C2C(=O)[C@](C)(O)C3(CC3)C(C)=C2[C@H]1OC(C)=O`, the growth was 91.3% (inactive).
